In ChEMBL document CHEMBL3988442, “University of Dundee, Small-Polar-MMV Screening Library” (2021) one finds Percent Effect data, which are given here for eight compounds.

Holding throughout (set-up): scale not given: direction of the effect not stated beside the values
Assay [1] has as its target Protein translocase subunit SecA (Escherichia coli (strain K12)) (UniProt P10408). The assay is described as follows: Assay to Identify E. coli SecA ATPase Inhibitors. The following applies: 30 µM. The format is functional.
Assay [2] deals with T1, Ubiquitin-activating enzyme e1, putative (Leishmania donovani (strain BPK282A1)) (UniProt E9BSI1).
T1 sequence (whole entry): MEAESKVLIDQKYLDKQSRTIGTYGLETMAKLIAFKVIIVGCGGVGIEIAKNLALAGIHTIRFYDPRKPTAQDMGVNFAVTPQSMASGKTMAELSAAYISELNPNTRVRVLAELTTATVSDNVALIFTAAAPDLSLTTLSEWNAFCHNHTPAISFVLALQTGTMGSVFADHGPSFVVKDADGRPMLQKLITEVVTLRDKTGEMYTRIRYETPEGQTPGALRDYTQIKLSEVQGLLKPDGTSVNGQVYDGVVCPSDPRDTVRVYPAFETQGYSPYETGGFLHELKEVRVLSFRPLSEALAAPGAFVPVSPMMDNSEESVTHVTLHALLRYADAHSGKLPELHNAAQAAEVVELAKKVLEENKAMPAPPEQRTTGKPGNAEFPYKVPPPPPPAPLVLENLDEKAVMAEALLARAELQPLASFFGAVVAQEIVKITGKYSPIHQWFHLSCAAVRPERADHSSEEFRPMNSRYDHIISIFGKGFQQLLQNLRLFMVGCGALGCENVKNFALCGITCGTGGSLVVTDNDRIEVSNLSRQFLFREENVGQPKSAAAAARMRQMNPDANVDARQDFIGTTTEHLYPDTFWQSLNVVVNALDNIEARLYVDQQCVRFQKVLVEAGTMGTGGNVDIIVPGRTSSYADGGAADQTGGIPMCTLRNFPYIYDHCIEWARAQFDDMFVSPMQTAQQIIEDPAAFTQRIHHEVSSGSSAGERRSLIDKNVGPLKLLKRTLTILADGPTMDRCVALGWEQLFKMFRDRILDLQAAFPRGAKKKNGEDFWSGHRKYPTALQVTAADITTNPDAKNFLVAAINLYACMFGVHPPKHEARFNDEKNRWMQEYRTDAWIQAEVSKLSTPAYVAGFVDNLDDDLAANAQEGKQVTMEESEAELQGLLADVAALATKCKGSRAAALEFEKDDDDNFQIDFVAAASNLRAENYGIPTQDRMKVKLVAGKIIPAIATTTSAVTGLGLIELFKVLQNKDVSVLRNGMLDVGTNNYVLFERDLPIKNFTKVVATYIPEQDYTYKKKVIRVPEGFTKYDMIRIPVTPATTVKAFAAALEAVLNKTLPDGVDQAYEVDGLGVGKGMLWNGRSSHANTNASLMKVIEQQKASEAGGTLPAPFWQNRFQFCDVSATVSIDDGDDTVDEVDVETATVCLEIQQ
The assay is described as follows: Leishmania donovani Ubiquitin Activating Enzyme (LdE1). Format: functional. Particulars: 30 µM.

Assay [3] concerns the target AMP-activated protein kinase, AMPK (Homo sapiens) (UniProt P54646+O43741+P54619+Q9UGJ0+Q9Y478+Q13131+Q9UGI9). The assay is described as follows: AMP-dependent Kinase enzyme assay. An in vitro enzyme assay that detects ADP turnover that is directly proportional to AMPK activity. This uses naive AMPK that is activated during the assay with MK-8722. The format is functional. The following applies: 30 µM.

Assay [4] addresses Sialic acid-binding Ig-like lectin 9 (Homo sapiens) (UniProt Q9Y336). The assay is described as follows: Hs-Siglec9 ALPHAscreen SOP 20170721. Particulars: 10 µM. In general terms: In Alpha technology, singlet oxygen from a donor bead excites a nearby acceptor bead.
For a further assay, the system named is Trypanosoma cruzi. The experiment in a line: Trypanosoma cruzi phosphomannomutase and mannose-1-phosphate guanylyltransferase assay. The format is functional. The following applies: 10 µM.
The target of assay [5] is T2, Arginase-2, mitochondrial (Homo sapiens) (UniProt P78540).
T2 sequence (whole entry): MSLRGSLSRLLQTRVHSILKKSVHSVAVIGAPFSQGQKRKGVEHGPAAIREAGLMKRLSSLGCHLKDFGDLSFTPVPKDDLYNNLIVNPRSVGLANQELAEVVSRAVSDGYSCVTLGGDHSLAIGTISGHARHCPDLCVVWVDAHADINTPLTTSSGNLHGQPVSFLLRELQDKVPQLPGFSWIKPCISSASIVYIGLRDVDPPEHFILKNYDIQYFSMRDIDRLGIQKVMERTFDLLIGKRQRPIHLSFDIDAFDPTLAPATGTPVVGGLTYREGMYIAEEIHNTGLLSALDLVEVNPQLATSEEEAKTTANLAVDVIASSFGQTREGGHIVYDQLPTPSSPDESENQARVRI
The experiment in a line: in vitro enzyme assay to detect the production of urea directly proportional to the activity of Arginase II. Further: in the data most compounds retested in dose-response had high values. Format: functional. Particulars: 33.3 µM.

In assay [6] the target is T3, Proteasome subunit beta (Trypanosoma cruzi) (UniProt O96673).
T3 sequence (whole entry): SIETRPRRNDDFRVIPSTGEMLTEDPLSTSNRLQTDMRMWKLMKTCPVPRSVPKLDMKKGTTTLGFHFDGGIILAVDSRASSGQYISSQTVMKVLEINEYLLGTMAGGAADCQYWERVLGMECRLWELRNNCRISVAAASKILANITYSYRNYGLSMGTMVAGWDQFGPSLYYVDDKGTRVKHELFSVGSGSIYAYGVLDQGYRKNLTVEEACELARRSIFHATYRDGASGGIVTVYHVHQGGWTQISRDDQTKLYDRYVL
The assay is described as follows: Trypanosoma cruzi proteasome chymotrypsin-like activity (TcProtChymo) assay. Further: in the data most compounds retested in dose-response had high values. Particulars: 9.37 µM. Format: functional.

Another assay is filed under the species Homo sapiens. The assay is described as follows: To identify inhibition of the IFN signalling (Jak-Stat) pathway via expression of an eGFP reporter gene under the control of an IFN-stimulated response element (ISRE) containing MxA promoter. The following applies: 30 µM. The format is functional. For orientation: A reporter such as luciferase makes a cellular process visible.

Assay [7] addresses T4, Tyrosyl-tRNA synthetase, putative (Trypanosoma cruzi (strain CL Brener)) (UniProt Q4DSP6).
T4 sequence (whole entry): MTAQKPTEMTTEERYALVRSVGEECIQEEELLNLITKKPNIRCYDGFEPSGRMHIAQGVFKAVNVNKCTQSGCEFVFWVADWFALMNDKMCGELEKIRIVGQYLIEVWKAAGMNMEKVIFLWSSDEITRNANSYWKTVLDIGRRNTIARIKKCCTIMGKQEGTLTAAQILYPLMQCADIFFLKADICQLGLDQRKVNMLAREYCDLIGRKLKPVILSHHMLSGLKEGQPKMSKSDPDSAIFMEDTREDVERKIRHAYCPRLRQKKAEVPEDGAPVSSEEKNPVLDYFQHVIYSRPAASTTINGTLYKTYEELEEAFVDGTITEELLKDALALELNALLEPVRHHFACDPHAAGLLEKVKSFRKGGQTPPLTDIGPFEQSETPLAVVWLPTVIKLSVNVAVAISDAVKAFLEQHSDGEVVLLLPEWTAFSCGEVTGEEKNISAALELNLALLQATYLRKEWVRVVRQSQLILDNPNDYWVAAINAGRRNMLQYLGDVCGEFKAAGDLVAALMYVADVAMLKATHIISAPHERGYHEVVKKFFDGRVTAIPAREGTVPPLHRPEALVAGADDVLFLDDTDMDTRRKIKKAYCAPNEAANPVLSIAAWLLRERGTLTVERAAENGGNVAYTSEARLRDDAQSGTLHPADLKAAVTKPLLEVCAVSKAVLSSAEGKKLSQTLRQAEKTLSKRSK
The assay is described as follows: Trypanosoma cruzi tyrosyl tRNA synthetase (TcYRS) _High Tyrosine SOP. Further: in the data most compounds retested in dose-response had high values. The format is functional. The following applies: 30 µM.

Assay [8] has as its target T4, Tyrosyl-tRNA synthetase, putative (Trypanosoma cruzi (strain CL Brener)). The experiment in a line: Trypanosoma cruzi tyrosyl tRNA synthetase (TcYRS) SOP. The format is functional. Particulars: 30 µM.
For assay [9], the target named is Chromo domain-containing protein 1 (Saccharomyces cerevisiae (strain ATCC 204508 / S288c) (Baker's yeast)) (UniProt P32657). The experiment in a line: ScCHD-1 Enzyme Inhibition Assay. Further: in the data most compounds retested in dose-response had high values. The format is functional. The following applies: 30 µM.
Chromo domain-containing protein 1 (Saccharomyces cerevisiae (strain ATCC 204508 / S288c) (Baker's yeast)), sequence (P32657 whole entry, the tested form may be a part): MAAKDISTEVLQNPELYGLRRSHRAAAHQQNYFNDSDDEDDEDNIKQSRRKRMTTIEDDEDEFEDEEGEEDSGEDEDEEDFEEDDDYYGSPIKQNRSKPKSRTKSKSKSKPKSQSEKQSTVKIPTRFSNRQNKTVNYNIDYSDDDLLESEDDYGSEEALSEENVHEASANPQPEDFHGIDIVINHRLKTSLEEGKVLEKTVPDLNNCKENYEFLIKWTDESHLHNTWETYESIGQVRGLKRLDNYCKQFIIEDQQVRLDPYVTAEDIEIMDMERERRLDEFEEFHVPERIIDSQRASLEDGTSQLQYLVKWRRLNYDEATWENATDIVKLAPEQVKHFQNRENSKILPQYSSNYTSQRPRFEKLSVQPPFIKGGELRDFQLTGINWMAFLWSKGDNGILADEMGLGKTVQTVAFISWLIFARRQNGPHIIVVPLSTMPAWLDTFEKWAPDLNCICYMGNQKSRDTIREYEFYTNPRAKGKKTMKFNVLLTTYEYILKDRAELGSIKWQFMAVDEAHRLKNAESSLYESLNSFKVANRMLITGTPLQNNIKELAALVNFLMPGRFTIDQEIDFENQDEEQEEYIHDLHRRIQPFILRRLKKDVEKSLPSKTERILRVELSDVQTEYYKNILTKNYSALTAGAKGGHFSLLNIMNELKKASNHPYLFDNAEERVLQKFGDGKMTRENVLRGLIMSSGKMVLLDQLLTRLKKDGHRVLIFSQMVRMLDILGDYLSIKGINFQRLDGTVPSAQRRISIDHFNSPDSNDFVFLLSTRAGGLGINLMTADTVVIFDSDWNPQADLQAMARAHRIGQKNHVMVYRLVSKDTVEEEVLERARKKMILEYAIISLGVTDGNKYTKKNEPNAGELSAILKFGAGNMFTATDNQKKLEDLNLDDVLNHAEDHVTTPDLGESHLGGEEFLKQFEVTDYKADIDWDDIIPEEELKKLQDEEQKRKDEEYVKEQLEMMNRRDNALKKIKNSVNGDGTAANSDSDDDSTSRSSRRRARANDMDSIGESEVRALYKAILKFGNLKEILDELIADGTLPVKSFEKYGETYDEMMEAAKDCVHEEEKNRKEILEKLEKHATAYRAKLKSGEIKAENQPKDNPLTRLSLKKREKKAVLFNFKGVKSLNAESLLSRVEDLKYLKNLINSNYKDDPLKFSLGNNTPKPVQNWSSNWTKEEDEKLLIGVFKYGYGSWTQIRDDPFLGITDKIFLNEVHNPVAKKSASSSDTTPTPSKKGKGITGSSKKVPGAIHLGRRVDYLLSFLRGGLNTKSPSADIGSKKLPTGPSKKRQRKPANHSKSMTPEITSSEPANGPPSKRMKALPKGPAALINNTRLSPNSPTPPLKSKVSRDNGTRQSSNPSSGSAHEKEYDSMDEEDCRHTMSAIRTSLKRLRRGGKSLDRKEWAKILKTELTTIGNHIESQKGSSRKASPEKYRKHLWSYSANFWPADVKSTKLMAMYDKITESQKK

For some of these results: Results with a measured potency or affinity are listed apart.

Sialic acid-binding Ig-like lectin 9 (Homo sapiens), sequence (Q9Y336 whole entry): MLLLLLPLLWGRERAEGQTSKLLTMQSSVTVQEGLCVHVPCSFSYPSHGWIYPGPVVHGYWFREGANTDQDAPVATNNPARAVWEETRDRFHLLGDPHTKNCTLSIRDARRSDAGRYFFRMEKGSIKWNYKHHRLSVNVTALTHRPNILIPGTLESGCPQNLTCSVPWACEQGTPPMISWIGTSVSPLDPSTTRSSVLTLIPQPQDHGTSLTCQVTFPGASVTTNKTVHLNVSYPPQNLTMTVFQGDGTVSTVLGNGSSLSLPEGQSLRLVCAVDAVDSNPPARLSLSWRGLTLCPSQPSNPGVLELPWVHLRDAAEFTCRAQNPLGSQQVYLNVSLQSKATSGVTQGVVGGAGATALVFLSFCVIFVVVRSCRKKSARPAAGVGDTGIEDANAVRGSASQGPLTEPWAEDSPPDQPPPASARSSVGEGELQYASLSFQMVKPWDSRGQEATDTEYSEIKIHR
Protein translocase subunit SecA (Escherichia coli (strain K12)), sequence (P10408 whole entry): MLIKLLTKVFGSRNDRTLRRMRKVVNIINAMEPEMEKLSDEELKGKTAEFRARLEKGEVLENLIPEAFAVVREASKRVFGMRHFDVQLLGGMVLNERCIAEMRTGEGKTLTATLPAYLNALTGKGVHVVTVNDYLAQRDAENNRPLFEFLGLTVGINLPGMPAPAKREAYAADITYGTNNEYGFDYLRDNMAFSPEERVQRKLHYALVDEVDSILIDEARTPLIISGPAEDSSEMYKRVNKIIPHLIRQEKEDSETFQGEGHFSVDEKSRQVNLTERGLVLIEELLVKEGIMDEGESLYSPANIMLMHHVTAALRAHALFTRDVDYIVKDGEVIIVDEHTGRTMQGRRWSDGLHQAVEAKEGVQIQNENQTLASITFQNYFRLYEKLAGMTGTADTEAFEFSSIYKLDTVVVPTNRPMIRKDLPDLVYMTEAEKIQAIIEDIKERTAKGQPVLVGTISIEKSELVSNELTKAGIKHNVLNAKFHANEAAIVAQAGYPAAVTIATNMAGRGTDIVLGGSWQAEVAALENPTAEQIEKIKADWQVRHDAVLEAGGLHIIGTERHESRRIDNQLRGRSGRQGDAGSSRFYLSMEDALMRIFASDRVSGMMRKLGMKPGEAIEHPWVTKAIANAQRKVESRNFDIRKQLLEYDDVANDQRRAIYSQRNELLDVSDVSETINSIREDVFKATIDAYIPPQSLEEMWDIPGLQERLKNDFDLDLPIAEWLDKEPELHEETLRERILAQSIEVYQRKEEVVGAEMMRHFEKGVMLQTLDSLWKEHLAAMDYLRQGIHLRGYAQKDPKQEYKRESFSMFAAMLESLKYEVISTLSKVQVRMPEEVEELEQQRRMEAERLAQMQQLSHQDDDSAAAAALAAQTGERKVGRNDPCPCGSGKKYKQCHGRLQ

As for `CCn1cc(N2Cc3nc(N4CCOCC4)ncc3C2=O)cn1`, the Percent Effect in assay [1] is -4.68%; in assay [2], 17.3%; in assay [3], -4.89%; in assay [4] it was 0.208%; in the assay with Trypanosoma cruzi it was 0.786%; in [5] it was -9.33%. Moreover, the Percent Effect in assay [6] was 4.44%; in the assay filed under Homo sapiens it was -2.82%; in assay [7], 2.12%; in assay [8], 5.13%; in assay [9], -15.2%.

For `Cn1cnc2c1C(COCC1CC1)CN(C(=O)Cc1ccsc1)C2` (stereo not drawn), the Percent Effect in [1] was -4.47%; in assay [2], 10.4%; in assay [3], -8.29%; in [4], 8.48%; with Trypanosoma cruzi, 6.02%; in [5], -8.39%. The Percent Effect in assay [6] worked out at 7.14%; in the assay listed under Homo sapiens, 9.25%; in assay [7] it was 2.12%; in assay [8], 6.41%; in assay [9] it was 84.8%.

For the compound `COC(=O)C(NC(=O)COC1CCCC1)c1cc(F)ccc1F` (stereo not drawn), the Percent Effect in assay [1] was -6.55%; in [2], 7.79%; in assay [3], -4.98%; in assay [4] it was 20.1%; with Trypanosoma cruzi it was 5.06%; in assay [5], -7.83%. Also, the Percent Effect in [6] is 2.7%; in the assay listed under Homo sapiens, -0.885%; in assay [7], 4.85%; in assay [8], 21.9%; in assay [9], -9.9%.

As for `CN(CCO)Cc1nnc(C2CCN(C(=O)c3cccnc3)CC2)n1C`, the Percent Effect is -3.37% in [1]; 16% in assay [2]; -6.42% in assay [3]; 14.9% in [4]; 5.75% in the assay on Trypanosoma cruzi; 4.69% in assay [5]. For the same compound, the Percent Effect was 6.97% in assay [6]; 4.06% in the assay listed under Homo sapiens; 6.01% in [7]; 16.1% in [8]; -7.14% in assay [9].

Take `COc1ccc2c(c1)CCCN2Cc1nc2c(cnn2C)c(=O)[nH]1`: the Percent Effect in assay [1] is -3.64%; in assay [2] it was 20.2%; in assay [3], -9.32%; in [4], -0.208%; in the assay with Trypanosoma cruzi, -2.36%; in assay [5] it was 2.28%. Further, the Percent Effect in [6] was 3.52%; in the assay listed under Homo sapiens it was 3.6%; in assay [7], 9.36%; in assay [8] it was 16.5%; in [9] it was -5.55%.

In the case of `Cc1nc(C2CCCN(C(=O)c3ccc(OCC4CC4)cc3)C2)no1` (stereo not drawn), the Percent Effect is -11% in assay [1]; 15.8% in assay [2]; -2.79% in [3]; 21.9% in assay [4]; 10.9% with Trypanosoma cruzi; 3.24% in assay [5]. Also, the Percent Effect was 7.19% in [6]; 0.288% in the assay listed under Homo sapiens; 5.42% in assay [7]; 25.9% in assay [8]; -8.85% in [9].

As for `CC(C)CN1CCCn2nc(CNC(=O)CCN)cc2C1`, the Percent Effect in assay [1] was -6.28%; in assay [2] it was 5.33%; in [3] it was 4.29%; in assay [4] it was 6.76%; in the assay with Trypanosoma cruzi, 1.85%; in assay [5], 3.65%. Also, the Percent Effect is 13.4% in [6]; 7.88% in the assay listed under Homo sapiens; 6.01% in assay [7]; 16.1% in assay [8]; -5.7% in [9].

With `CN(Cc1ccsc1)C(=O)Nc1ccc(S(=O)(=O)N(C)C)cc1`, the Percent Effect is -1.98% in assay [1]; 17.7% in assay [2]; -2.37% in [3]; -9.54% in [4]; -1.79% in the assay on Trypanosoma cruzi; -0.38% in assay [5]. Moreover, the Percent Effect is -0.0819% in assay [6]; -7.23% in the assay listed under Homo sapiens; 6.4% in assay [7]; 21.5% in [8]; -6.52% in [9].
